# Reference: PubChem BioAssay
# Several values for one entry are separate records, joined by “and”; a condition that tells them apart may be missing. Equal entries are not always repeated. Activity calls are given as the source filed them. Unless noted, no stated cut-off is given here; in the data, active means inhibition above about 80%; inactive means the rest.
# Assays:
# [1] = compounds altering circadian rhythm period length – cell-based, LOPAC library, luminescence reporter (AID 2774; call rule not given here;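 further: values are relative to mean of DMSO wells on each plate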); settings: circadian reporter cells, at 7 µM, actives lie on both sides
# [2] = test system: Aerobactin synthetase IucA (Klebsiella pneumoniae); test: inhibition of K. pneumoniae IucA enzyme – biochemical, Tocris library, absorbance (AID 1345561; call rule not given here;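 further: 100% = enzyme without compound and 0% = no enzyme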); settings: purified IucA enzyme assay, absorbance (OD) read-out; stronger effect = lower value;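 tested at 8 µM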
# [3] = viability loss with induced miR-34 in A549 – imaging, A549 dox-inducible miR-34, nuclei and caspase counts, primary screen (AID 1347080;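 active means compounds whose cell count with miR-34 switched on is under 0.7 times the count with it off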); settings: A549 miR-34 inducible, Hoechst nuclei count, 48 h
# [4] = galactose survival enhancers in mitochondrial complex I cybrids – cell-based, galactose medium, ATP luminescence, primary screen (AID 1645843;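 active means z-score of at least 1.8 in each of two replicates, scored against plate mean and spread of sample wells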;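 further: positive z means more ATP and so rescue of galactose-driven cybrid death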); settings: complex I mutant cybrid cells, 72 h, stronger effect = higher value
# [5] = test system: Hepatitis C virus NS3 helicase; test: blockers of NS3h binding to ssDNA – biochemical, fluorescence polarization, LOPAC1280 library, primary screen (AID 687035; in the data active means inhibition above about 37%); settings: Purified HCV NS3 helicase, Cy5-dT15 ssDNA binding fluorescence polarization; stronger effect = higher value; concentration not given here
# [6] = compounds altering Cy5-DNA-NS3h complex signal – biochemical, LOPAC1280, artefact control for HCV NS3 helicase inhibitor project (AID 687037; call rule not given here); settings: Cy5-DNA-NS3h complex fluorescence interference counterscreen
# [7] = P. berghei load reduction in hepatocytes – cell-based, HepG2, luciferase luminescence, HepG2 viability, primary screen (AID 624349; in the data active means parasite load remaining mostly below about 12%, no sharp cut-off; inactive means mostly above about 10%;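 further: 100% = mean of DMSO negative control wells on the same plate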); settings: P. berghei liver stage in HepG2, luciferase luminescence, concentration not given here; parasite load remaining: stronger effect = lower value; viability: measured here: HepG2 viability without parasites
# [8] = growth inhibition, single agent or in combination, cell-based, chromothripsis tumors, cisplatin or BGB combos (AID 1671449); settings: LFS_MB_P medulloblastoma cells;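 further: cells exposed for 96 hours; 0% = vehicle DMSO and 100% = killing by high DMSO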
# [9] = growth inhibition, single agent and combos, cell-based, chromothripsis tumors, cisplatin or BGB combos (AID 1671450); settings: HDN33 neuroblastoma cells, stronger effect = higher value;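 further: cells exposed to compound for four days; 0% = vehicle DMSO and 100% = cell killing by high DMSO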
# [10] = growth inhibition, single agents and combos, ICB984, cell-based, cisplatin or BGB combos, synergistic combos for chromothripsis tumors (AID 1671451; call rule not given here;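 further: cells exposed for 96 hours before readout; 0% = vehicle DMSO and 100% = killing by high DMSO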); settings: ICB984 medulloblastoma cells, drug combinations, stronger effect = higher value
# [11] = growth inhibition, single agents and combos, LFS_MB_1R, cell-based, cisplatin or BGB combos, synergistic combos for chromothripsis tumors (AID 1671452); settings: LFS_MB_1R medulloblastoma cells, stronger effect = higher value;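 further: cells exposed for 96 hours before readout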
# [12] = growth inhibition, single agents and combos, HTB85, cell-based, BGB or cisplatin IC20 combos, synergistic combos for chromothripsis tumors (AID 1671453); settings: HTB85 osteosarcoma cells, drug combinations, stronger effect = higher value;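 further: cells exposed for 96 hours before readout; 0% = vehicle DMSO and 100% = high DMSO killing control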
# [13] = growth inhibition, single agents and combos, CRL2098, cell-based, BGB or cisplatin IC20 combos, synergistic combos for chromothripsis tumors (AID 1671454); settings: CRL2098 osteosarcoma cells, drug combinations, stronger effect = higher value;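 further: cells exposed for 96 h before readout; 0% = vehicle DMSO and 100% = killing by high DMSO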
# [14] = growth inhibition, single agents and combos, HD-MB03, cell-based, BGB or cisplatin IC20 combos, synergistic combos for chromothripsis tumors (AID 1671455; in the data active means inhibition above about 83%;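 further: 0% = vehicle DMSO and 100% = high DMSO as cytotoxic control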); settings: HD-MB03 medulloblastoma cells, stronger effect = higher value
# [15] = growth inhibition, single agents and combos, UWB1.289, cell-based, BGB or cisplatin combos, synergistic combos for chromothripsis tumors (AID 1671456); settings: UWB1.289 ovarian carcinoma cells, stronger effect = higher value;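 further: cells exposed to compound for four days; 0% = vehicle DMSO and 100% = killing by high DMSO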
# [16] = growth inhibition, single agents and combos, LFS_MB_2R, cell-based, cisplatin combos, synergistic combos for chromothripsis tumors (AID 1671457); settings: LFS_MB_2R medulloblastoma cells, stronger effect = higher value;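 further: cells exposed to compound for four days before readout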
# [17] = growth inhibition, MDA-MB-436, cell-based, BGB or cisplatin combos, synergistic combos for chromothripsis tumors (AID 1671458; call rule not given here;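 further: cells exposed for 96 hours; 0% = vehicle DMSO and 100% = killing by high DMSO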); settings: MDA-MB-436 breast carcinoma growth inhibition, drug combinations, stronger effect = higher value
# [18] = UWB1.289_BRCA1 ovarian cancer growth, cell-based, BGB or cisplatin combinations (AID 1671459); settings: UWB1.289 BRCA1 ovarian carcinoma, drug combinations, stronger effect = higher value
# [19] = drug combination toxicity in non-malignant astrocytes – cell-based, BGB or cisplatin IC20 combos, cytotoxicity control for chromothriptic childhood tumor combination screen (AID 1671460); settings: Human astrocytes, viability inhibition, drug combinations, at 0.5 µM, stronger effect = higher value;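 further: cells exposed to compounds for 96 hours before viability readout; 0% = vehicle and 100% = killing control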
# [20] = BT084 cell growth, single and combined drugs, ICGC_MB145, cisplatin and BGB IC40 combos (AID 1671461); settings: BT084 medulloblastoma cells, drug combinations, stronger effect = higher value;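 further: cells exposed to drugs for 96 hours; 0% = vehicle DMSO and 100% = high DMSO full killing control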
# [21] = RCMB18 cell growth, single agent and combined, cisplatin and BGB IC40 combos (AID 1671462); settings: RCMB18 medulloblastoma cells, stronger effect = higher value;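 further: cells exposed to compound for four days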
# [22] = CRL1545 cell growth, single agent and combined, cisplatin and BGB IC20 combos (AID 1671464); settings: CRL1545 osteosarcoma cells, stronger effect = higher value;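 further: cells exposed to compound for 96 hours before readout; 0% = vehicle DMSO and 100% = high DMSO killing control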
# [23] = stronger effect = lower value, cell number ratio, induced over uninduced
# [24] = measured here: relative caspase fold change +Dox/-Dox
# [25] = measured here: total cells with miR-34 induction, stronger effect = lower value
# [26] = measured here: total cells without miR-34 induction
# [27] = measured here: combination with BGB IC40, at 0.05 µM
# [28] = measured here: with BGB IC20 combination, at 0.5 µM
# [29] = measured here: with cisplatin IC20 combination, at 0.5 µM
# [30] = measured here: combination with cisplatin, at 0.5 µM
# [31] = measured here: combination with cisplatin, at 5 µM
smiles,measurement,setting,value
Cc1cccc(C)c1NC(=O)C[N+](C)(C)C,period change,[1],0.05 h (inactive)
same,remaining activity,[2],109% (inactive)
same,fold change,[3]; [23],1 (inactive)
same,fold change,[3]; [24],0.946
same,cell count,[3]; [25],9170
same,cell count,[3]; [26],9160
same,z-score,[4],-0.035 (inactive)
C#CCN1C(C)=C(C(=O)OC)C(c2cccc([N+](=O)[O-])c2)C(C(=O)OCC)=C1C (stereo unspecified),period change,[1],-0.025 h (inactive)
same,inhibition,[5],1% (inactive)
same,fluorescence ratio (interference),[6],0.9 (inactive)
same,remaining activity,[2],122% (inactive)
same,fold change,[3]; [23],0.951 (inactive)
same,fold change,[3]; [24],0.816
same,cell count,[3]; [25],7120
same,cell count,[3]; [26],7490
same,z-score,[4],-0.3 (inactive)
N#C/C(=C\c1ccc(O)c(O)c1)C(=O)Nc1ccccc1,period change,[1],0.11 h (inactive)
same,inhibition,[5],-2% (inactive)
same,fluorescence ratio (interference),[6],0.9 (inactive)
same,remaining activity,[2],117% (inactive)
same,fold change,[3]; [23],1.02 (inactive) and 0.911 (inactive)
same,fold change,[3]; [24],0.933 and 1.77
same,cell count,[3]; [25],7050 and 7400
same,cell count,[3]; [26],6920 and 8120
same,z-score,[4],-1.14 (inactive) and -0.745 (inactive)
O=c1cc(N2CCOCC2)oc2c1ccc1ccccc12,parasite load remaining,[7],36.5% (inactive)
same,viability,[7],108%
same,remaining activity,[2],119% (inactive)
same,fold change,[3]; [23],1.08 (inactive)
same,fold change,[3]; [24],1.44
same,cell count,[3]; [25],6910
same,cell count,[3]; [26],6380
same,z-score,[4],1.36 (inactive)
same,inhibition,"[8]; at 0.5 µM, stronger effect = higher value",-16% (inactive)
same,inhibition,"[8]; measured here: combination with BGB IC20, at 0.005 µM",-21.9%
same,inhibition,"[8]; measured here: combination with BGB IC40, at 0.005 µM",39.3%
same,inhibition,[8]; [27],-14.5%
same,inhibition,"[8]; measured here: combination with cisplatin, at 0.5 µM, stronger effect = higher value",-18.2%
same,inhibition,"[8]; measured here: combination with cisplatin, at 5 µM, stronger effect = higher value",6.61%
same,inhibition,"[9]; BGB combo, at 5 µM",-27.9%
same,inhibition,[9]; at 0.5 µM,5.72% (inactive)
same,inhibition,"[9]; cisplatin combo, at 5 µM",-6.14%
same,inhibition,[9]; [28],-2.44%
same,inhibition,[9]; [29],15.8%
same,inhibition,"[9]; single agent, at 5 µM",4.04%
same,inhibition,"[10]; BGB IC20 combo, at 0.005 µM",3.18%
same,inhibition,"[10]; BGB IC40 combo, at 0.005 µM",-0.874%
same,inhibition,"[10]; BGB IC40 combo, at 0.05 µM",-4.91%
same,inhibition,[10]; at 0.5 µM,-11.2% (inactive)
same,inhibition,"[10]; cisplatin combo, at 0.05 µM",-10.2%
same,inhibition,"[10]; cisplatin combo, at 0.5 µM",-14.9%
same,inhibition,"[10]; cisplatin combo, at 5 µM",-15.9%
same,inhibition,"[10]; measured here: 5 uM single agent, at 5 µM",0.403%
same,inhibition,[11]; at 0.5 µM,-3.28% (inactive)
same,inhibition,[11]; [27],-8.81%
same,inhibition,[11]; [30],-5.09%
same,inhibition,[11]; [31],16.4%
same,inhibition,[12]; at 0.5 µM,-0.76% (inactive)
same,inhibition,"[12]; measured here: with BGB IC20, at 0.5 µM",5.35%
same,inhibition,"[12]; measured here: with BGB IC20, at 5 µM",11.2%
same,inhibition,"[12]; measured here: with cisplatin IC20, at 0.5 µM",-3.29%
same,inhibition,"[12]; measured here: with cisplatin IC20, at 5 µM",1.5%
same,inhibition,"[12]; single agent, at 5 µM",5%
same,inhibition,[13]; at 0.5 µM,-13.1% (inactive)
same,inhibition,"[13]; measured here: combination with BGB at IC20, at 0.5 µM",-40.8%
same,inhibition,"[13]; measured here: combination with cisplatin at IC20, at 0.5 µM",19.4%
same,inhibition,[14]; at 0.5 µM,3.57% (inactive)
same,inhibition,"[14]; measured here: combo with BGB at IC20, at 0.5 µM",4.4%
same,inhibition,"[14]; measured here: combo with cisplatin at IC20, at 0.5 µM",-1.01%
same,inhibition,[15]; at 0.5 µM,-1.52% (inactive)
same,inhibition,"[15]; measured here: inhibition with BGB combination, at 0.05 µM",2.55%
same,inhibition,"[15]; measured here: inhibition with cisplatin combination, at 0.05 µM",-7.12%
same,inhibition,[16]; at 0.5 µM,0.24% (inactive)
same,inhibition,[16]; [30],7.58%
same,inhibition,[16]; [31],0.815%
same,inhibition,[17]; at 0.5 µM,2.45% (inactive)
same,inhibition,"[17]; measured here: BGB combination, at 0.5 µM",5.3%
same,inhibition,"[17]; measured here: BGB combination, at 5 µM",-21.1%
same,inhibition,"[17]; measured here: cisplatin combination, at 0.5 µM",-2.44%
same,inhibition,"[17]; measured here: cisplatin combination, at 5 µM",-6.05%
same,inhibition,"[18]; BGB combination, concentration series, at 5 µM",-2.5%
same,inhibition,[18]; at 0.5 µM,-1.77% (inactive)
same,inhibition,"[18]; cisplatin combination, concentration series, at 5 µM",4.97%
same,inhibition,[19],1.74% (inactive)
same,inhibition,[19]; measured here: combo with BGB IC20,-0.854%
same,inhibition,[19]; measured here: combo with cisplatin IC20,0.235%
same,inhibition,[20]; at 0.5 µM,-4.41% (inactive)
same,inhibition,"[20]; cisplatin combination, at 0.5 µM",-0.482%
same,inhibition,"[20]; cisplatin combination, at 5 µM",-111%
same,inhibition,"[20]; measured here: BGB IC40 combination 0.05 uM, at 0.05 µM",-19.7%
same,inhibition,"[20]; single agent, at 5 µM",2.3%
same,inhibition,[21]; at 0.5 µM,-17.7% (inactive)
same,inhibition,"[21]; cisplatin combo, at 5 µM",21.8%
same,inhibition,"[21]; measured here: BGB IC40 combination, at 0.05 µM",-2.3%
same,inhibition,[21]; [30],-18.7%
same,inhibition,"[21]; single agent, at 5 µM",1.08%
same,inhibition,[22]; at 0.5 µM,11.6% (inactive)
same,inhibition,[22]; [28],-23.5%
same,inhibition,[22]; [29],28%
same,inhibition,"[22]; single agent, at 0.05 µM",-4.12%
same,inhibition,"[22]; single agent, at 5 µM",-7.26%
